Data on 64 compounds can be found in ChEMBL document CHEMBL3988442, “University of Dundee, Small-Polar-MMV Screening Library” (2021).

Structures are written as SMILES. Hit rate of the full screen: of about 48,000 compounds, about 13,000 (27%) showed an effect of 50% or more. This is one part of the list.

This test relates to Wolbachia pipientis. The experiment in a line: Anti-Wolbachia Cell-Based Screen. The format is functional. More on the design: scale not given: in the data most compounds retested in dose-response had high values. The following applies: 5 µM.
For the compound `CCCS(=O)(=O)N1CCN(c2ccnc(N3CCCC3)n2)CC1`, the “Percent Effect” value is on record as 2.468%.

With `Cc1nc(CN(C)C2CCN(CCC(=O)N3CCOCC3)C2)no1` (centres undefined), the “Percent Effect” value is 118.2%.

For the compound `Fc1cccc(C(NCc2ncc[nH]2)c2ccccn2)c1` (centres undefined), the “Percent Effect” value is reported as -5.246%.

In the case of `COc1cc2cc(C(=O)NC(C)C(=O)O)n(C)c2c(OC)c1OC` (centres undefined), the “Percent Effect” value came out at 0.3251%.

As to `CS(=O)(=O)c1ccc(NC(=O)CSc2ccc3c(c2)CCC3)cn1`, the “Percent Effect” value was 7.446%.

Turning to `COc1c(C2CCCN2Cc2nccn2C)c(C)nn1C` (centres undefined), the “Percent Effect” value is 8.453%.

`CN(C)C(C(=O)NCC1(C)COC1)c1cccc(F)c1` (centres undefined): the “Percent Effect” value is given as 3.319%.

For the compound `Cc1ccc(NC2CCN(C(=O)c3ccc4c(c3)CCC4)CC2)nn1`, the “Percent Effect” value is given as 112.2%.

With `Cc1nc(CN(C)C2CCN(CC3CCCCC3)C2)no1` (centres undefined), the “Percent Effect” value was 12.52%.

With `CCCc1nc(CN2CCN(C(C)c3nc(C4CC4)no3)CC2)no1` (centres undefined), the “Percent Effect” value was 124.6%.

As for `O=c1oc(-c2cccs2)nn1CC1(O)CCCCC1`, the “Percent Effect” value is given as -6.599%.

Turning to `Cn1cc(NC(=O)CCc2ccsc2)ccc1=O`, the “Percent Effect” value amounted to -1.148%.

For `Cc1ccc(NC2CCN(C(=O)c3cccc(F)c3F)CC2)nn1`, the “Percent Effect” value is -1.212%.

Turning to `O=c1oc(-c2ccc(F)cc2)nn1CC1CCCCO1` (centres undefined), the “Percent Effect” value is given as -16.49%.

As to `Cc1c[nH]nc1C1CCCCN1C(=O)CC1(O)CCCCC1` (centres undefined), the “Percent Effect” value is on record as 121.5%.

As to `NC(=O)c1cn[nH]c1C1CCCN1C(=O)c1cnccn1` (centres undefined), the “Percent Effect” value is listed as 109.9%.

As for `CS(=O)(=O)N[C@@H]1CCN(Cc2cccnc2)[C@H]1Cc1ccccc1.O=C(O)C(F)(F)F.O=C(O)C(F)(F)F`, the “Percent Effect” value is recorded as 1.711%.

Consider `CCSc1ccc(C(=O)Nc2c(C)nn(C(C)C)c2C)cn1`, for which the “Percent Effect” value is given as 10.44%.

For `CCn1cc(CN2CCC(O)(Cn3ccc4ncccc43)CC2)cn1`, the “Percent Effect” value amounted to 79.32%.

In the case of `Cc1ccc2c(C)c(C(=O)NCCc3csc(N)n3)oc2c1`, the “Percent Effect” value is reported as 32.42%.

Turning to `CCOC1CCC2(CCN(C(=O)c3c[nH]cn3)CC2)c2ccccc21` (centres undefined), the “Percent Effect” value was 107.8%.

With `C[S+]([O-])c1nncn1CCCc1ccc(Cl)cc1` (centres undefined), the “Percent Effect” value is reported as 1.023%.

As to `O=C(Nc1ccc(S(=O)(=O)Nc2c(F)cccc2F)cc1)N1CCCC1`, the “Percent Effect” value was found to be -7.034%.

In the case of `COCc1cn(C2CCN(C(=O)c3ccc(F)c(C)c3)CC2)nn1`, the “Percent Effect” value is listed as 14.23%.

On to `COc1ccc(CNCc2ccc(N3CCCCC3)nc2)cc1OC`, for which the “Percent Effect” value was 5.038%.

On to `Cc1cccc(CNC2CC3(CCN(CCO)CC3)c3ccccc32)n1.O=C(O)C(F)(F)F.O=C(O)C(F)(F)F` (centres undefined), for which the “Percent Effect” value came to 121.3%.

Take `N#Cc1ccc(F)c(CN2CCCC2Cn2cccn2)c1` (centres undefined): the “Percent Effect” value is -3.171%.

For the compound `O=C(O)Cn1nc(C2CC2)c2c(-c3ccc(F)cc3)ccnc21`, the “Percent Effect” value was 106.5%.

Consider `COCC1CC2(CCN(C(N)=O)CC2)CN1Cc1csc(C)n1.O=C(O)C(F)(F)F` (centres undefined), for which the “Percent Effect” value is reported as -7.067%.

As to `CC(=O)Nc1nc(COc2nc(C)no2)cs1`, the “Percent Effect” value was found to be -3.939%.

As for `Cc1cc(C(=O)NCC2SCCc3ccccc32)no1` (centres undefined), the “Percent Effect” value was 0.5755%.

With `O=S(=O)(c1cc(F)ccc1F)N1CCCC1c1ccco1` (centres undefined), the “Percent Effect” value came to 90.48%.

Consider `CCC1(CO)CCCN(Cc2nccn2Cc2ccccc2)C1` (centres undefined), for which the “Percent Effect” value turned out to be 7.742%.

For `CC(=O)N(C)CC(=O)Nc1ccc(C)cc1OCc1ccccc1`, the “Percent Effect” value was 2.382%.

On to `O=C(NCCCO)C1(CC2CC(c3ccc(F)cc3)=NO2)CCOCC1` (centres undefined), for which the “Percent Effect” value is 116.1%.

Take `CC(=O)N1CCCc2sc(C(=O)NC3CC3)nc21`: the “Percent Effect” value worked out at 2.286%.

Regarding `COc1cc(NCCNC(=O)c2cscc2C)cc(OC)c1`, the “Percent Effect” value is on record as -3.159%.

With `Cn1c(CN2CCCC2)nnc1C1CCCN(C(=O)C2CCOCC2)C1` (centres undefined), the “Percent Effect” value is on record as -15.35%.

In the case of `Cc1ccc(CNC(C)c2cc(F)ccc2N2CCN(C)CC2)o1` (centres undefined), the “Percent Effect” value was -9.069%.

With `CC(C)N(C)S(=O)(=O)N(C)Cc1ccc2c(c1)OCO2`, the “Percent Effect” value was -1.448%.

For `C[S+]([O-])c1cccc(NC(=O)N(CCC#N)Cc2ccccn2)c1` (centres undefined), the “Percent Effect” value came to -5.424%.

For the compound `Cc1c(CN2C[C@H](O)[C@@H](N3CCOCC3)C2)[nH]c2ccc(F)cc12`, the “Percent Effect” value was 90.42%.

As to `CN1C(=O)CC(C(=O)O)C12CCN(Cc1cc(Cl)ccc1F)CC2` (centres undefined), the “Percent Effect” value was -0.96%.

Take `CS(=O)(=O)c1ccc(CN2CCCCC2c2cccc(F)c2)cc1` (centres undefined): the “Percent Effect” value was 5.873%.

With `COCCOCCNc1cncc(Br)c1`, the “Percent Effect” value is on record as -4.495%.

`Cc1cc(C(=O)Nc2ccc(OC3CCOCC3)c(C)c2)[nH]n1`: the “Percent Effect” value is reported as -9.28%.

For `N#Cc1ccc(C(=O)N2C[C@@H](CN3CCCC3)C[C@H](CO)C2)cc1`, the “Percent Effect” value was 5.863%.

For `CCN(Cc1nc(COC)no1)Cc1ccccc1OCC(=O)O`, the “Percent Effect” value was found to be 10.36%.

For the compound `Cc1occc1CN(C)Cc1nc2c(cnn2C)c(=O)[nH]1`, the “Percent Effect” value stood at 0.5275%.

Turning to `CN(C)S(=O)(=O)N1CC[C@]2(O)CCN(c3nc4ccccc4s3)C[C@@H]2C1`, the “Percent Effect” value is listed as 10.05%.

`CCC(CC)C(CNC(=O)Nc1ccc(OC)cc1)N1CCOCC1` (centres undefined): the “Percent Effect” value was 4.336%.

With `COCC1(NC(=O)C(c2ccc(F)cc2)N(C)C)CCCC1` (centres undefined), the “Percent Effect” value is given as -2.374%.

`CCCc1nc(Cn2c(=O)n(C)c3ccccc32)no1`: the “Percent Effect” value is listed as -1.157%.

`Cc1nc(CSc2nc(=O)ccn2C(C)C)cs1`: the “Percent Effect” value is reported as -10.57%.

Consider `Cc1cccc(CN2C[C@@H]3CN(C(=O)c4cnccn4)C[C@@H]3C2=O)c1`, for which the “Percent Effect” value was -5.846%.

Take `CCN1CCOC(CNCc2cccc(OCc3ccccn3)c2)C1` (centres undefined): the “Percent Effect” value is 99.3%.

Regarding `CC(C)Oc1cccc(C(O)CNC(=O)CCc2ccncc2)c1` (centres undefined), the “Percent Effect” value was -6.251%.

`O=C1N[C@H]2OCCC[C@H]2[C@H](c2ccccc2)N1`: the “Percent Effect” value was 111.8%.

In the case of `CC(Cn1ccnc1)NS(=O)(=O)Cc1ccc(F)cc1` (centres undefined), the “Percent Effect” value was -3.68%.

Regarding `O=C(c1cc(Br)ccc1-n1cnnn1)N1CCCCC1`, the “Percent Effect” value stood at 184.2%.

As for `COCCCC1CCCCN1Cc1cc(F)ccc1-n1cccn1` (centres undefined), the “Percent Effect” value is on record as -9.489%.

For `Cc1cc(CNC(=O)c2cccs2)ccc1S(C)(=O)=O`, the “Percent Effect” value came out at -1.482%.

On to `CN(Cc1ccco1)c1ccc(-c2nccn2C)nn1`, for which the “Percent Effect” value was -4.631%.

Regarding `Cc1cc(C(=O)N2CCCC2CN2CCCC2)no1` (centres undefined), the “Percent Effect” value is reported as 0.09079%.
